Calls of active or inactive are those of the source.

Test [1] can be described thus: binders of probe aFSTL3 on microarray, primary screen, stem cell growth factor project, biochemical, small-molecule microarray, fluorescence 635/667 (AID 1064).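 Further: measures binding of the biotinylated anti-FSTL3 antibody to printed compounds.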 The settings on record: higher = more signal.
The nature of test [2]: binders from COS7 lysate, DM2A8 probe, primary screen, torsin A project, cell lysate, small-molecule microarray, fluorescence 635/667 (AID 1065). As to conditions: higher = more signal, COS7 lysate expressing mutant human TOR1A.
Test [3] can be described thus: binders of probe aFGF2 on microarray, primary screen, stem cell growth factor project, biochemical, small-molecule microarray, fluorescence 635/667 (AID 1067).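 Further: measures binding of biotinylated aFGF2 protein to printed compounds on slides; z-score merges feature fluorescence and signal-to-noise across triplicate slides.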 As to conditions: higher = more signal.
Test [4] in a line: binders of probe aFGF10 on microarray, primary screen, stem cell growth factor project, biochemical, small-molecule microarray, fluorescence 635/667 (AID 1071).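 Further: score merges 667 nm spot intensity and signal to noise from triplicate slides.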 The settings on record: higher = more signal.
Test [5] concerns the target Neurogenic locus notch homolog protein 2 (Homo sapiens) (UniProt Q04721). Description: Notch2 binders on small-molecule microarrays, primary screen, biochemical, small-molecule microarray, 635 nm fluorescence, stem cell growth factors (AID 1073). The settings on record: Notch2 binding, higher = more signal.
Test [6] has as its target Pro-neuregulin-1, membrane-bound isoform (Homo sapiens) (UniProt Q02297). Briefly: NRG1 binders on small-molecule microarrays, primary screen, psychiatric disease protein project, biochemical, small-molecule microarray, fluorescence 635/667 (AID 1075).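 Further: score combines 667 nm spot fluorescence with signal to noise.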 As to conditions: NRG1 binding, 635 nm fluorescence, higher = more signal.
Test [7] concerns Neuregulin-1 EGF-like domain. Briefly: binders of neuregulin-1 EGF-like domain, primary screen, biochemical, small-molecule microarray, 635 nm fluorescence (AID 1081).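 Further: binding of the protein to compounds printed on small-molecule microarray slides.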 The settings on record: small-molecule microarray binding, higher = more signal.
A short description of test [8]: FRG1 promoter luciferase signal modulators, primary screen, FRG1 inhibition for FSHD, cell-based, C2C12 myotubes, firefly/Renilla luciferase, luminescence (AID 1084). As to conditions: higher = more signal, called active from +8 up or from −8 down.
Test [9] can be described thus: binders of probe aFST on microarray, primary screen, stem cell growth factor project, biochemical, small-molecule microarray, fluorescence 635/667 (AID 1086).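 Further: score merges 667 nm fluorescence with signal-to-noise of each printed compound spot.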 The settings on record: higher = more signal.
Test [10] can be described thus: binders of probe aHhip on microarray, primary screen, stem cell growth factor project, biochemical, small-molecule microarray, fluorescence 635/667 (AID 1087).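 Further: score merges spot fluorescence at 667nm with spot signal to noise ratio.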 The settings on record: higher = more signal.
Test [11] relates to PRMT1 (protein arginine N-methyltransferase 1). Description: PRMT1 binders on small-molecule microarrays, primary screen, biochemical, small-molecule microarray, 635 nm fluorescence (AID 1088).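 Further: binding of Prmt1 protein to compounds spotted on small-molecule microarray slides.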 The settings on record: small-molecule microarray binding, higher = more signal.
Test [12] is described as follows: yeast growth modulation, basal conditions, primary screen, YJM789 clinical isolate, OD600, 24 h (AID 1089).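 Further: growth of clinical yeast isolate S. cerevisiae YJM 789 seeded 1000 cells per well; test concentration not given here.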 As to conditions: S. cerevisiae YJM789 growth, higher = more signal, called active from +8 up or from −8 down.
Test [13] can be described thus: fission yeast growth modulation, primary screen, strain 972, OD600, 24 h, no modulator (AID 1090).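 Further: basal condition with compound alone and no growth modifier present; test concentration not given here.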 As to conditions: S. pombe 972 growth, higher = more signal, called active from +8 up or from −8 down.
Test [14] can be described thus: S. cerevisiae growth modulation with rapamycin, primary screen, strain BY4716, OD600, 96 h (AID 1091). Further: test concentration not given here. As to conditions: higher = more signal, called active from +8 up or from −8 down.
Test [15] has as its target Torsin-1A-interacting protein 2 (Homo sapiens) (UniProt Q8NFQ8). Description: LULL1 binders on small-molecule microarray, primary screen, cell lysate, human LULL1 lysate, 635/667 nm fluorescence (AID 1092).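 Further: probe is lysate of COS7 cells overexpressing human LULL1; score merges per-feature 667 nm fluorescence with signal-to-noise.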 The settings on record: hLULL1 lysate binding, 635 nm fluorescence, higher = more signal.
Test [16] can be described thus: E. coli growth modulation, two-sided OD650, primary screen, E. coli filamentation project, strain DRC41, 24 h (AID 1093).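 Further: MC1000 strain lacking acrAB efflux and sulA so SOS filamentation is blocked; test concentration not given here.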 As to conditions: OD650, 24 h, higher = more signal, called active from +8 up or from −8 down.
Test [17] is described as follows: small-molecule microarray binders of probe aLefty2, primary screen, biochemical, biotinylated probe, 635/667 nm fluorescence (AID 1094).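 Further: score merges spot fluorescence near 667 nm with spot signal-to-noise ratio.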 As to conditions: higher = more signal.
Test [18] relates to Noggin (protein binding on small-molecule microarray). Briefly: Noggin binders on small-molecule microarray, primary screen, biochemical, 635/667 nm fluorescence (AID 1095).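 Further: score merges 667 nm feature fluorescence with signal to noise over triplicate slides.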 The settings on record: 635 nm fluorescence, higher = more signal.
For test [19], the target named is Neurogenic locus notch homolog protein 3 (Homo sapiens) (UniProt Q9UM47). Description: NOTCH3 binders on small-molecule microarray, primary screen, biochemical, 635/667 nm fluorescence (AID 1096). As to conditions: NOTCH3 binding, 635 nm fluorescence, higher = more signal.
Test [20] can be described thus: small-molecule microarray binders of probe aEGFR, primary screen, biochemical, biotinylated probe, 635/667 nm fluorescence (AID 1097).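 Further: probe is a biotinylated anti-EGFR antibody binding compounds printed on slides; score combines fluorescence near 667 nm and signal to noise of each spot.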 As to conditions: higher = more signal.

Sequence of Pro-neuregulin-1, membrane-bound isoform (Homo sapiens) (Q02297 whole entry, looked up, the tested form may be a part, canonical isoform): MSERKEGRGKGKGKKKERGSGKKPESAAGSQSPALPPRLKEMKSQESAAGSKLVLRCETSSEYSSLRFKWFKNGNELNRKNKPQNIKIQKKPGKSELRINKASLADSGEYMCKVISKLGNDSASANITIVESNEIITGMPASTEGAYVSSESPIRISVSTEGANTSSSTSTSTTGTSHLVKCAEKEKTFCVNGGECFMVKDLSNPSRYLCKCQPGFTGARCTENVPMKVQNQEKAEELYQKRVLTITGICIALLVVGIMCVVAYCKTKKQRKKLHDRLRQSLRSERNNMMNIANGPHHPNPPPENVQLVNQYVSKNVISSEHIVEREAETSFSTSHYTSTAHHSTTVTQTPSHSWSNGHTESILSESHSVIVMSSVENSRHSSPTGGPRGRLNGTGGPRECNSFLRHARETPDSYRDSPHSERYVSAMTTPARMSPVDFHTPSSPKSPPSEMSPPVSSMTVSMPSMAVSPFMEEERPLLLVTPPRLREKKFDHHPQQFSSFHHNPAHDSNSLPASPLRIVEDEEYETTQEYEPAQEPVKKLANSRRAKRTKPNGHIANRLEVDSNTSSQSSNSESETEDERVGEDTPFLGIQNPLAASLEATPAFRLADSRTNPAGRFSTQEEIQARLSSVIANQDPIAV
Sequence of Neurogenic locus notch homolog protein 3 (Homo sapiens) (Q9UM47 whole entry, looked up): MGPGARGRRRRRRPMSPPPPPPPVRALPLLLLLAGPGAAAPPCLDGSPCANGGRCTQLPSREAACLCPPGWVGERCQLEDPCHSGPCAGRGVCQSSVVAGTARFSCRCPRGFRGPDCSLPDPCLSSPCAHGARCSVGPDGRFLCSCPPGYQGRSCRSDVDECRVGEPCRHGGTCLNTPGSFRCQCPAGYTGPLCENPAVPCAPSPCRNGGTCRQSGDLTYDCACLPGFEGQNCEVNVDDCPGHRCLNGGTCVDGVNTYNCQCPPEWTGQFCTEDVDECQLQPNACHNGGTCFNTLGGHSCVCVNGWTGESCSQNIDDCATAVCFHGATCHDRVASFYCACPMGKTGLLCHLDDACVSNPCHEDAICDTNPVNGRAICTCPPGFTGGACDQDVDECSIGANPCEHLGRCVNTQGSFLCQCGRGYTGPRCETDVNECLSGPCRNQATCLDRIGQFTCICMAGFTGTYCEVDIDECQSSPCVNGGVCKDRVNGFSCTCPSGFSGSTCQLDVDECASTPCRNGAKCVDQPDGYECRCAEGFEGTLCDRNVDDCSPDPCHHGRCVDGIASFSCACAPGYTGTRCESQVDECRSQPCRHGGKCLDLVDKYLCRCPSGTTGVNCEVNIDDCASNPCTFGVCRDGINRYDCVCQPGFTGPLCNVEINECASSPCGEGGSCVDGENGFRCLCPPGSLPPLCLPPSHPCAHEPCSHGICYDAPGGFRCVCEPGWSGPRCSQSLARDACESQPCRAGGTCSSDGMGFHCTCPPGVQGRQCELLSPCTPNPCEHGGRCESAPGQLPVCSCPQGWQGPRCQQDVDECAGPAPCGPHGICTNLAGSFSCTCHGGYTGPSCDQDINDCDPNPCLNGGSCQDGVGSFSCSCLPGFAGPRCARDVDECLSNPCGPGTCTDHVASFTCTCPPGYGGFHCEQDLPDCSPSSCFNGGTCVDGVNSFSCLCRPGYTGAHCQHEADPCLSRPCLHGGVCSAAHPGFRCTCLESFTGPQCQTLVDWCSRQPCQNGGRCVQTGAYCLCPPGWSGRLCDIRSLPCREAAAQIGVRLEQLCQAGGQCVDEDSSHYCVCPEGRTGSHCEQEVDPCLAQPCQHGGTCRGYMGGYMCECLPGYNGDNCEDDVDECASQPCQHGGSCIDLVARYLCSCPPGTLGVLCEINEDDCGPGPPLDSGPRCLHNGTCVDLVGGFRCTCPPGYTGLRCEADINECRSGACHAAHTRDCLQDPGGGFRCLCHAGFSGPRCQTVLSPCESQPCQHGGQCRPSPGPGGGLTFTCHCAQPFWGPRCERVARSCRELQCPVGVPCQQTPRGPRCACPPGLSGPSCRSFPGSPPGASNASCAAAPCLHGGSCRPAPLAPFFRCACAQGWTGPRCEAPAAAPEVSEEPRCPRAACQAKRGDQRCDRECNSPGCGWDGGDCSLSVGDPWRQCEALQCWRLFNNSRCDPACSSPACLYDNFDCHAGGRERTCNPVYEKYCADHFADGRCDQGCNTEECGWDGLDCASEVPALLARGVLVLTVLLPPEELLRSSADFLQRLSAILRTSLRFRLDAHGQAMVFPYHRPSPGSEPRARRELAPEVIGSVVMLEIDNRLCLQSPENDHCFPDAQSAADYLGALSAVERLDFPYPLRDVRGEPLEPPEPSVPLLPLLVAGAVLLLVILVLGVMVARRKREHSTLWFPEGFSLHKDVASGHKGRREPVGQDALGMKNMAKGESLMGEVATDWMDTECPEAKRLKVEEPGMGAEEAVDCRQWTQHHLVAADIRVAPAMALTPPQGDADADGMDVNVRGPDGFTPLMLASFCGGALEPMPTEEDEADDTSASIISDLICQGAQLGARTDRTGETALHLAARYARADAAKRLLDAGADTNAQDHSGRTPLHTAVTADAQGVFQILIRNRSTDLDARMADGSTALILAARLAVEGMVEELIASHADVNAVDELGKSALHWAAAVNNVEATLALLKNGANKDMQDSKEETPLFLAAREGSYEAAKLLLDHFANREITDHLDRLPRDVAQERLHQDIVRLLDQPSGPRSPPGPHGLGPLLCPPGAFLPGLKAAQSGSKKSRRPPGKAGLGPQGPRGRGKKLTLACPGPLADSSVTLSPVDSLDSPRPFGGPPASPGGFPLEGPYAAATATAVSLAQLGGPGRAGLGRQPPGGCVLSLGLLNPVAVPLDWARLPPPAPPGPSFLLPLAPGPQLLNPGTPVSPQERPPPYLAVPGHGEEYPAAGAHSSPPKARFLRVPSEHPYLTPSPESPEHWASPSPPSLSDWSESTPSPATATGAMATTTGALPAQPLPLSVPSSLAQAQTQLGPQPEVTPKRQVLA
Sequence of Torsin-1A-interacting protein 2 (Homo sapiens) (Q8NFQ8 whole entry, looked up): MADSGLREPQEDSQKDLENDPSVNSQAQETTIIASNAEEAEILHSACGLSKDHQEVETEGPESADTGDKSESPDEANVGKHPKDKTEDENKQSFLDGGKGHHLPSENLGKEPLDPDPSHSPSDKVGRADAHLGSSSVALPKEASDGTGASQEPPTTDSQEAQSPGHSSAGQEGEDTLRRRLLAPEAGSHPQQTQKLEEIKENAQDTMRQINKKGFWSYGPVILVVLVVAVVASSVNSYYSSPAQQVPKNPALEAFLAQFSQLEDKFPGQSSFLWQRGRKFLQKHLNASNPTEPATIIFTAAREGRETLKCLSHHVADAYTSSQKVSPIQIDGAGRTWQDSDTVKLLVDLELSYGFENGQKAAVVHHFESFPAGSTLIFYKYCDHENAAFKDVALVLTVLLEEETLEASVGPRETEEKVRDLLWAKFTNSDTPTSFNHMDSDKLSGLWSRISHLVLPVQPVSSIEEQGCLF

With `CO[C@H]1O[C@H](CO)[C@@H](OC(=O)Nc2cccc(F)c2)[C@H](OC(=O)Nc2ccc3c(c2)OCO3)[C@H]1OC(=O)Nc1ccc2c(c1)OCO2`, the composite z-score in test [1] is -0.382; in test [2], 0.755; in test [3] it was 0.0094; in test [4], 0.358; in [5] it was 0.893; in test [6], 0.958. The composite z-score in [7] is 1.17; in test [9], -0.253; in test [10], -0.201; in [11] it was 1.55; in test [15] it was 3.25; in test [17], -0.0025. Moreover, the composite z-score in [18] is 1.07; in [19], 0.649; in [20], -0.142. Also, the z-score is 6.24 (inactive) in [8]; 1.38 (inactive) in [12]; 1.29 (inactive) in [13]; 1.6 (inactive) in test [14]; 1.76 (inactive) in [16].

As for `COC(=O)C(CC#Cc1ccc2c(c1)[C@]1(C(=O)N2)[C@H](c2ccc(O)cc2)N2[C@H](c3ccccc3)[C@H](c3ccccc3)OC(=O)[C@H]2[C@@H]1C(=O)O)C(=O)OC`, the composite z-score in [1] was -0.331; in test [2] it was -0.11; in test [3], -0.132; in [4], 0.206; in [5], 0.63; in test [6], 0.82. The composite z-score in test [7] is 0.798; in test [9], 1.25; in [10], 0.0505; in [11], 0.439; in [15], 2.96; in test [17], -0.166. Further, the composite z-score in test [18] is 0.307; in test [19], 0.64; in test [20], -0.0152. Further, the z-score was 0.831 (inactive) in test [8]; 1.22 (inactive) in test [12]; -0.489 (inactive) in test [13]; -0.922 (inactive) in test [14]; -1.28 (inactive) in test [16].

`COC(=O)[C@@]1(Cc2ccc(OC)cc2)[C@H]2c3cc(C(=O)N4CCCC4)n(CCF)c3C[C@H]2CN1C(=O)c1ccccc1`: the composite z-score in test [1] was 3.09; in test [2], -0.334; in [3] it was 0.972; in test [4] it was 1.44; in [5], 1.66; in test [6], 2.27. Further, the composite z-score in test [7] came out at 1.43; in test [9] it was 3.23; in test [10] it was 3; in test [11], 0.669; in [15], 3.56; in test [17], 1.64. In addition, the composite z-score was -0.183 in [18], 1.12 in test [19] and 1.37 in test [20]. Besides, the z-score in test [8] was 1.37 (inactive); in test [12] it was 0.366 (inactive); in test [13] it was 1.13 (inactive); in test [14] it was 0.4 (inactive); in test [16], -1.09 (inactive).

As to `COC(=O)[C@@]1(Cc2ccc(OC)cc2)[C@H]2c3cc(C(=O)N4CCCC4)n(Cc4ccc(C)o4)c3C[C@H]2CN1C(=O)c1ccccc1`, the composite z-score in [1] was 0.833; in test [2] it was -0.0673; in [3], 0.218; in [4] it was 1.15; in [5], 1.62; in test [6] it was 1.83. Besides, the composite z-score in test [7] is 0.266; in test [9] it was 1.05; in test [10] it was -0.116; in test [11] it was 0.622; in test [15], 3.24; in test [17], 0.292. Besides, the composite z-score came out at 0.355 in test [18], 1.07 in test [19] and 0.0059 in test [20]. Besides, the z-score was 8.22 (active) in test [8]; -19.7 (active) in test [12]; -15.7 (active) in test [13]; -2.14 (inactive) in test [14]; -0.715 (inactive) in test [16].

In the case of `O=C(O)[C@]1(CCS(=O)(=O)c2ccccc2)N=C(c2ccc(OCCCO)cc2)O[C@@H]1c1ccccc1`, the composite z-score in test [1] was 1.19; in test [2], -0.106; in test [3], 0.115; in [4], -0.0267; in test [5], 0.506; in [6] it was 1.13. Further, the composite z-score in [7] worked out at 1.05; in [9], 0.914; in [10] it was 0.744; in [11], 0.464; in test [15], 3.4; in [17], 0.337. Moreover, the composite z-score is -0.116 in test [18], -0.687 in [19] and 0.0021 in test [20]. Also, the z-score in [8] was 0.694 (inactive); in test [12] it was -0.15 (inactive); in test [13], -2.3 (inactive); in [14], -0.961 (inactive); in test [16], 0.0201 (inactive).

(Values after PubChem BioAssay.)
